Laboratory results from PubChem BioAssay (NCI).
This is part of a sample that, as a whole, favours compounds with a hit. Of some 83,000 tested, about 20% had one in any assay.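 Percent growth is the endpoint: 0 to 100 indicates growth inhibition (40 means 60% inhibition), 0 means no net growth, and negative values indicate cell death.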 Calls of active or inactive are those of the source. How the source made its calls: active means growth percent below 10; inactive means the rest.

These molecules were tested on MDA-MB-468 breast (assay: NCI-60 one-dose screen, 48 h (100 = growth as untreated, 0 = no growth, -100 = all killed)). Details: 10 µM unless noted.
In the case of `CC(=O)O[C@H](C[C@H](C(C)C)N(C)C(=O)[C@@H](NC(=O)[C@H]1CCCN1C)C(C)C)c1nc(C(=O)N[C@@H](Cc2ccccc2)C[C@H](C)C(=O)O)c(C)s1`, the growth was 18.7% (inactive). `Nc1c(Cl)c(Cl)nc(C(=O)O)c1Cl` was tested, and the growth was 107% (inactive). For `COC(C)(C)CCC[C@H](C)C/C=C/C(C)=C/C(=O)OC(C)C`, the growth was 86.7% (inactive). With `CCN(CC)c1ccc(C=C2C(=O)NC(=S)NC2=O)cc1` the growth was 74.2% (inactive). With `COc1ccc(N)cc1N` the growth was 101% (inactive). `COc1cccc(C=NC(Cc2cnc[nH]2)C(=O)O)c1O` (stereo not drawn) was tested, and the growth was 55.4% (inactive). `CCC(=O)C(CC(C)[N+](C)(C)C)(c1ccccc1)c1ccccc1` (stereo not drawn) was tested, and the growth was 85.5% (inactive). With `C[CH2][Hg][S]c1ccccc1C(=O)O` the growth was -86.6% (active). In the case of `C/C=C(/C)C(=O)O[C@H]1CC[C@@]2(C)[C@@H]3CC[C@H]4[C@]5(O)C[C@H](O)[C@@]6(O)[C@@H](CN7C[C@@H](C)CC[C@H]7[C@@]6(C)O)[C@]5(O)C[C@@]42O[C@@]13O`, the growth was 106% (inactive). With `CN1C(=O)N[C@H]2[C@@H]3NC(=O)c4ccc(Br)n4[C@@H]3C[C@]21O` the growth was -50.6% (active). `COC(=O)[C@@H](C)C[C@H](Cc1ccccc1)NC(=O)c1nc([C@@H](C[C@H](C(C)C)N(C)C(=O)[C@@H](NC(=O)[C@H]2CCCCN2C)C(C)C)OC(C)=O)sc1C` was tested, and the growth was 53.2% (inactive). In the case of `Nc1ccc(Cl)cc1`, the growth was 97% (inactive). `C[C@]12CCc3sc(-c4ccc(Cl)cc4)nc3C1=CC[C@@H]1[C@@H]2CC[C@]2(C)C(=O)CC[C@@H]12` was tested, and the growth was 55.5% (inactive).
